Experimental data as given in PubChem BioAssay AID1276 (Columbia University Molecular Screening Center, 2008).
The campaign covered roughly 190,000 compounds. About 2,000 (1.1%) were called active.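 How the source made its calls: active means activation above a set limit, based on mean plus 3 SD of controls (cut at about 140% in these data); inconclusive means one replicate above the limit, the other below; inactive means the rest.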 What follows is part of a selection rich in actives, with near analogues and random picks from the rest.

Test: activators of APP 5'UTR luciferase reporter, primary screen, SH-SY5Y cells (AID 1276)
Conditions: SH-SY5Y APP 5'UTR luciferase reporter, luminescence; at 2 µM; hits give high values; zero percent = DMSO vehicle wells

SMILES | activation
COc1ccc(-c2csc(Nc3ccc(O)cc3)n2)cc1 | 120% (inactive)
Cc1nc2cc(NC(=O)NCc3ccccc3)ccc2o1 | 23.1% (inactive)
COc1ccc(-c2nc3cc([N+](=O)[O-])ccc3o2)cc1OC | 20.2% (inactive)
COc1ccc(-c2noc(-c3ccc(C)cc3)n2)cc1 | 38.2% (inactive)
CC(CC(=O)O)CC(=O)NNC(=O)c1cccc(Br)c1 (stereo not drawn) | 7.74% (inactive)
O=C(c1cccc(N2CCCC2=O)c1)N1CCOCC1 | 10.7% (inactive)
Cc1cc(=O)oc(C)c1C(=O)N1CCCCC1 | -5.29% (inactive)
O=c1cc(N2CCCCC2)c(-c2ccccc2)nn1Cc1cccc(F)c1 | -6.8% (inactive)
Cc1cc(Br)ccc1NC(=O)C1CCCO1 (stereo not drawn) | -29.7% (inactive)
COC(=O)CN1C(=O)N/C(=C/c2ccc(OC)c(C)c2OC)C1=O | -21.7% (inactive)
Cc1nc2ccccc2cc1C(=O)N/N=C/c1ccc([N+](=O)[O-])cc1 | -13.5% (inactive)
COc1ccc(CN(C)C(C)C(=O)NC2CCCc3ccccc32)cc1 (stereo not drawn) | 9.96% (inactive)
CCn1c(SCC(=O)Nc2ccc(C)cc2)nc2nc3c(cc2c1=O)CCCC3 | 17.6% (inactive)
O=C(Nc1ccc2c(c1)OCCO2)C1CCCN(c2ncccn2)C1 (stereo not drawn) | 159% (active)
Cc1cc(C(=O)COC(=O)C2CC2)c(C)n1-c1ccc(F)cc1 | 145% (active)
COc1ccc(-c2csc(-c3cccs3)n2)cc1OC | 172% (active)
O=C(NNC(=O)c1ccc(Cl)cc1Cl)c1cccs1 | 59.2% (inactive)
Brc1ccc(C2CC(c3ccccc3)=Nc3ccccc3N2)cc1 (stereo not drawn) | 176% (active)
O=C(CN1C(=O)c2cccc3cccc1c23)Nc1ccccc1 | -9.88% (inactive)
COc1ccccc1OCc1nc2ccccc2s1 | 142% (active)
O=C1CC(c2ccccc2)=NN1c1ccc([N+](=O)[O-])cc1 | -12.9% (inactive)
O=C(COc1ccc(S(=O)(=O)N2CCCCC2)cc1)NCc1ccccn1 | 2.08% (inactive)
O=C(Nc1ccccc1)c1ccc2c(c1)OCO2 | -58.8% (inactive)
O=C(c1cc(-c2ccccc2O)on1)N1CCCC1 | 102% (inactive)
Cc1nc2ccccc2nc(=O)c1NNc1ccc([N+](=O)[O-])cc1 | -4.38% (inactive)
COc1cccc2sc(NNC(=O)c3nc4ccccc4s3)nc12 | 7.9% (inactive)
Cc1cccc(NC(=O)Nc2ccc3c(c2)OCO3)n1 | 137% (active)
C=CCN(C(=O)Nc1ccc2oc(C)nc2c1)c1ccccc1 | 11.6% (inactive)
